Source: PubChem BioAssay
Values without a mark were called inactive. How the calls were made is not given here.

These compounds were tested on Aerobactin synthetase IucA (Klebsiella pneumoniae hvKP1) (assay: Biochemical IucA enzyme inhibition primary screen of the Spectrum library (AID 1346200;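 further: 100% = wells without compound and 0% = wells lacking enzyme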)). Settings: malachite green pyrophosphate, A620, at 8 µM, hits give low values.
CCC(c1ccc(O)cc1)C(CC)c1ccc(O)cc1 (stereo unspecified) gave an activity remaining of 121%.
For Cc1cc(O)cc(O)c1C(=O)O, the activity remaining was 113%.
CO[C@H]1/C=C/O[C@@]2(C)Oc3c(C)c(O)c4c(O)c(c(C=NN5CCN(C)CC5)c(O)c4c3C2=O)NC(=O)/C(C)=C\C=C\C(C)[C@H](O)[C@@H](C)[C@@H](O)[C@@H](C)[C@@H](OC(C)=O)[C@@H]1C (stereo partly specified) gave an activity remaining of 98.4%.
In the case of CC(=O)Oc1cc2c(c(C)c1OC(C)=O)CC=C1[C@@]2(C)CC[C@@]2(C)C3C[C@](C)(C(=O)O)CC[C@]3(C)CC[C@]12C (stereo partly specified), the activity remaining was 95.9%.
Work on O=C1c2ccccc2C(=O)c2c(O)c(O)cc(O)c21 yielded an activity remaining of 118%.
COc1ccc(CN(CCN(C)C)c2ncccn2)cc1 gave an activity remaining of 120%.
